Inconclusive results are not listed. A number with no mark means an inactive call. Activity calls are given as the source filed them. Calls come from the whole dose curve; as a rule, active = well fitted curve in the direction sought with a large enough effect; inconclusive = small, poorly fitted or top-dose-only effect, or another doubt; inactive = no such curve, though single readings can be large; an effect the other way counts as inactive or inconclusive.
Assays:
[1] = system: UISO; assay: qHTS assay to identify novel small-molecules to repurpose for Merkel cell carcinoma treatment (AID 1296009); settings: MCC and control cell lines, CellTiter-Glo viability, 72 h; series mostly up to 46 µM; note: nearly all actives have a fitted effect of over 60% in size
How it was run: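 Cells were incubated with compound for 72 hr at 37 degree celsius before CellTiter-Glo addition. Luminescence was normalized with no-cell wells as full cytotoxicity and DMSO as baseline.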

[2] = system: C33A; assay: Primary qHTS to identify gynecologic anti-cancer compounds using libraries of approved drugs and bioactive compounds (AID 1345084); settings: Gynecologic cancer cell panel viability, ATPlite luminescence, 48 h; series mostly up to 57.5 µM; note: nearly all actives have a fitted effect of over 55% in size
How it was run: (§1)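 Five-point cytotoxicity, 48 h drug exposure at 37 C, 5% CO2, on cells seeded 16 h beforehand. ATP content read by ATPlite luminescence.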

[3] = system: Es-2; assay: as above; settings: Gynecologic cancer cell panel viability, ATPlite luminescence, 48 h; series mostly up to 57.5 µM
How it was run: as §1

[4] = system: Hek293T; assay: as above; settings: Gynecologic cancer cell panel viability, ATPlite luminescence, 48 h, control line for the selectivity index; series mostly up to 57.5 µM
How it was run: as §1

[5] = system: OV90; assay: as above; settings: Gynecologic cancer cell panel viability, ATPlite luminescence, 48 h; series mostly up to 57.5 µM
How it was run: as §1

[6] = system: PA-1; assay: as above; settings: Gynecologic cancer cell panel viability, ATPlite luminescence, 48 h; series mostly up to 57.5 µM
How it was run: as §1

[7] = system: SKOV3; assay: as above; settings: Gynecologic cancer cell panel viability, ATPlite luminescence, 48 h; series mostly up to 57.5 µM
How it was run: as §1

[8] = system: Tov112D; assay: as above; settings: Gynecologic cancer cell panel viability, ATPlite luminescence, 48 h; series mostly up to 57.5 µM
How it was run: as §1

[9] = system: JEG-3; assay: as above; settings: Gynecologic cancer cell panel viability, ATPlite luminescence, 48 h; series mostly up to 57.5 µM
How it was run: as §1

[10] = system: Tov-21-G; assay: as above; settings: Gynecologic cancer cell panel viability, ATPlite luminescence, 48 h; series mostly up to 57.5 µM
How it was run: as §1

[11] = system: HeLa; assay: as above; settings: Gynecologic cancer cell panel viability, ATPlite luminescence, 48 h; series mostly up to 57.5 µM
How it was run: as §1

[12] = system: CASKI; assay: as above; settings: Gynecologic cancer cell panel viability, ATPlite luminescence, 48 h; series mostly up to 57.5 µM
How it was run: as §1

[13] = qHTS assay to identify inhibitors of the type 1 interferon - major histocompatibility complex class I in skeletal muscle: Counter screen cell viability and HiBit confirmation (AID 1347412); settings: iHSKM muscle cells + IFN-b, HiBiT or CellTiter-Glo, 24 h; for Potency: HiBiT; for activity change, negative = inhibition: Viability, at 45.9 µM (top of the series); for all read-outs here: nearly all actives have a fitted effect of over 60% in size
How it was run: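 HLA-B*08:01–HiBiT knock-in immortalized human myoblasts (C25cl48) stimulated with 4.0 ng/ml human IFN-beta and dosed with compound in a 12-point 1:3 titration (top final 46 uM). After 24 hrs at 37 C, HiBiT lytic luminescence or CellTiter Glo ATP read out.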

[14] = system: CAOV3; assay: Primary qHTS to identify gynecologic anti-cancer compounds using libraries of approved drugs and bioactive compounds (AID 1345084); settings: Gynecologic cancer cell panel viability, ATPlite luminescence, 48 h; series mostly up to 57.5 µM; note: nearly all actives have a fitted effect of over 55% in size
How it was run: as §1
% is set by controls: 0 for no effect and ±100 for the full control effect; potency is the fitted concentration of half-maximal effect.

COc1cc2c(Nc3ccc(NC(=O)c4ccccc4)cc3)ncnc2cc1OCCCN1CCOCC1
Potency [1]: inactive | Potency [2]: 25.1 µM (active) | Potency [3]: inactive | Potency [4]: inactive | Potency [5]: 25.1 µM (active) | Potency [6]: inactive | Potency [7]: 11.2 µM (active) | Potency [8]: inactive

Cc1cc(Nc2cc(N3CCN(C)CC3)nc(Sc3ccc(NC(=O)C4CC4)cc3)n2)n[nH]1
Potency [1]: inactive | Potency [2]: inactive | Potency [3]: inactive | Potency [9]: inactive | Potency [10]: inactive

CS(=O)(=O)N1CCN(Cc2cc3nc(-c4cccc5[nH]ncc45)nc(N4CCOCC4)c3s2)CC1
Potency [1]: 1.32 µM (active) | Potency [11]: 3.55 µM (active) | Potency [4]: 2.51 µM (active) | Potency [7]: 2.51 µM (active) | Potency [8]: inactive

N#CCNC(=O)c1ccc(-c2ccnc(Nc3ccc(N4CCOCC4)cc3)n2)cc1
Potency [1]: 14.8 µM (active) | Potency [2]: inactive | Potency [12]: inactive | Potency [11]: inactive | Potency [6]: 14.1 µM (active) | Potency [10]: 14.1 µM (active) | Potency [8]: inactive | Potency [13]: 4.43 µM (active) | activity change, negative = inhibition [13]: -6.53%

Cc1cc(N2CCOCC2)cc2[nH]c(-c3c(NC[C@@H](O)c4cccc(Cl)c4)cc[nH]c3=O)nc12
Potency [1]: 1.32 µM (active) | Potency [2]: inactive | Potency [3]: inactive | Potency [9]: inactive | Potency [6]: 14.1 µM (active) | Potency [7]: 14.1 µM (active) | Potency [13]: 6.25 µM (active)

Cc1cc(C(=O)N2CCN(c3cccc(Cl)c3)CC2)n(-c2ccccc2)n1
Potency [1]: 1.66 µM (active) | Potency [14]: inactive | Potency [3]: 11.2 µM (active) | Potency [11]: 8.91 µM (active) | Potency [5]: inactive | Potency [6]: 5.01 µM (active) | Potency [8]: 3.98 µM (active) | activity change, negative = inhibition [13]: -19.8%

COc1cc2c(Oc3ccc(NC(=O)C4(C(=O)Nc5ccc(F)cc5)CC4)cc3F)ccnc2cc1OCCCN1CCOCC1
Potency [1]: 6.62 µM (active) | Potency [3]: 25.1 µM (active) | Potency [11]: 6.31 µM (active) | Potency [4]: 7.94 µM (active) | Potency [9]: inactive | Potency [5]: 12.6 µM (active) | Potency [6]: 28.2 µM (active) | Potency [7]: 22.4 µM (active) | Potency [10]: 15.8 µM (active) | Potency [8]: 12.6 µM (active)

CC(C)c1cc(-c2n[nH]c(=O)n2-c2ccc3c(ccn3C)c2)c(O)cc1O
Potency [1]: 0.372 µM (active) | Potency [14]: inactive | Potency [11]: inactive | Potency [4]: 0.316 µM (active) | Potency [9]: inactive | Potency [5]: 2.51 µM (active) | Potency [6]: 0.251 µM (active) | Potency [10]: 0.282 µM (active) | Potency [13]: 0.0176 µM (active)

Cc1cnc(Nc2ccc(F)cc2Cl)nc1-c1c[nH]c(C(=O)N[C@H](CO)c2cccc(Cl)c2)c1
Potency [1]: 2.64 µM (active) | Potency [12]: 25.1 µM (active) | Potency [3]: 20 µM (active) | Potency [11]: 31.6 µM (active) | Potency [9]: inactive | Potency [6]: 31.6 µM (active) | Potency [10]: 28.2 µM (active)

Cc1ccc(C(N)=O)cc1Nc1nccc(-c2cn(C(C)C)c3cnccc23)n1
Potency [1]: 4.18 µM (active) | Potency [2]: 3.16 µM (active) | Potency [12]: 17.8 µM (active) | Potency [11]: 25.1 µM (active) | Potency [4]: 17.8 µM (active) | Potency [9]: inactive | Potency [5]: 17.8 µM (active) | Potency [10]: 14.1 µM (active) | Potency [8]: 17.8 µM (active) | Potency [13]: 2.49 µM (active) | activity change, negative = inhibition [13]: 26.3%

CC1(C)CC(=O)c2c(C(F)(F)F)nn(-c3ccc(C(N)=O)c(NC4CCC(OC(=O)CN)CC4)c3)c2C1 (stereo not drawn)
Potency [1]: 0.264 µM (active) | Potency [11]: inactive | Potency [9]: inactive | Potency [5]: 0.355 µM (active) | Potency [6]: 0.316 µM (active) | Potency [10]: 0.355 µM (active) | Potency [13]: 0.0557 µM (active)

COc1ccc(F)c(F)c1C(=O)c1cnc(NC2CCN(S(C)(=O)=O)CC2)nc1N
Potency [1]: 2.96 µM (active) | Potency [2]: 10 µM (active) | Potency [12]: 10 µM (active) | Potency [3]: 3.16 µM (active) | Potency [11]: 2.82 µM (active) | Potency [4]: 3.55 µM (active) | Potency [6]: 2.51 µM (active) | Potency [8]: 7.94 µM (active) | Potency [13]: 1.11 µM (active) | activity change, negative = inhibition [13]: 14.1%

CCS(=O)(=O)c1cccc(-c2cc(C(=O)NC3CCN(C)CC3)c(C)c3[nH]c4ncc(C)cc4c23)c1
Potency [1]: 2.35 µM (active) | Potency [12]: 2.82 µM (active) | Potency [3]: 12.6 µM (active) | Potency [11]: 1.58 µM (active) | Potency [4]: 12.6 µM (active) | Potency [9]: 8.91 µM (active) | Potency [6]: 1.26 µM (active) | Potency [7]: 5.62 µM (active) | Potency [8]: 2 µM (active) | Potency [13]: 2.79 µM (active)

Cc1nc(Nc2n[nH]c3c2CN(C(=O)N[C@H](CN(C)C)c2ccccc2)C3(C)C)c2sccc2n1
Potency [1]: 1.48 µM (active) | Potency [12]: 7.94 µM (active) | Potency [3]: 8.91 µM (active) | Potency [11]: 8.91 µM (active) | Potency [4]: 3.55 µM (active) | Potency [5]: 1.58 µM (active) | Potency [7]: 7.08 µM (active) | Potency [8]: 8.91 µM (active) | Potency [13]: 0.0625 µM (active) | activity change, negative = inhibition [13]: 5.01%

Cc1cc(Nc2cc(CN3CCOCC3)c3nc(C)c(Cc4ccc(Cl)cc4F)n3n2)n[nH]1
Potency [1]: 23.5 µM (active) | Potency [2]: inactive | Potency [12]: inactive | Potency [11]: 14.1 µM (active) | Potency [4]: inactive | Potency [6]: inactive | Potency [8]: inactive | Potency [13]: 3.52 µM (active)

COC(=O)Nc1ccc(-c2nc(N3CCOCC3)c3cnn(C4CCN(Cc5cccnc5)CC4)c3n2)cc1
Potency [1]: 1.87 µM (active) | Potency [14]: 8.91 µM (active) | Potency [3]: 4.47 µM (active) | Potency [11]: 25.1 µM (active) | Potency [4]: 2.24 µM (active) | Potency [5]: 4.47 µM (active) | Potency [6]: 15.8 µM (active) | Potency [7]: 2 µM (active) | Potency [10]: 2.82 µM (active)

From PubChem BioAssay (NCATS)
